# PubChem BioAssay AID1209 (Sanford-Burnham Center for Chemical Genomics, 2008)
# The campaign covered roughly 190,000 compounds. About 810 (0.43%) were called active. Many of the other results were omitted from the sample, so actives are more common in it than they were. Unmarked numbers belong to inactive results. No stated cut-off is given here; in the data, active means inhibition above about 50%; inactive means the rest.
# Target: Mannose-6-phosphate isomerase (Homo sapiens) (UniProt P34949)
# Sequence (P34949 whole entry, looked up): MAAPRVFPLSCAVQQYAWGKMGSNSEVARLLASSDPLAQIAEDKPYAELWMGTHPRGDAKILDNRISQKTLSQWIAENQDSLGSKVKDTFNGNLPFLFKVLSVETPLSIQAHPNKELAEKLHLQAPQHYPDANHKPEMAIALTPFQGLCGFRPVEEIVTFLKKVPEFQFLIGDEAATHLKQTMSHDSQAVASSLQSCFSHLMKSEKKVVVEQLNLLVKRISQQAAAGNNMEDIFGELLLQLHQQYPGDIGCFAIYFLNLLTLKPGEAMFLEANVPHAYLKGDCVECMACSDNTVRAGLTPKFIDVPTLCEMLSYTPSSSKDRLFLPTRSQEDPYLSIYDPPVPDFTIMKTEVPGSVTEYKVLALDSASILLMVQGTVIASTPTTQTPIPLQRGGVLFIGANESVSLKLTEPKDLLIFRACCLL
# Test: inhibitors of human PMI, primary screen, biochemical, fluorescence intensity, coupled assay (AID 1209);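 further: plate controls were DMSO vehicle for no effect and wells lacking substrate for full effect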
# Conditions: purified PMI enzyme, at 20 µM, stronger effect = higher value
row,Compound,inhibition
1,Cc1c(Cc2ccc3c(c2)OCO3)sc(NC(=O)c2cccc3ccccc23)c1C(N)=O,56.7% (active)
2,CC(C)(C)NC(=O)NC(=O)Cn1ccsc1=N,5.2%
3,CCOc1cc2c(C#N)c(N3CCNCC3)nc(N)c2c(N)n1,65.4% (active)
4,COc1ccc(S(=O)(=O)N2CCN(Cc3ccc(Cl)cc3)CC2)cc1,14.7%
5,NS(=O)(=O)c1ccc(CCNC(=O)c2ccc3nc4ccc(Cl)cc4c(=O)n3c2)cc1,-11.6%
6,COc1ccc(C(=O)Nc2nnc(Cc3cccs3)s2)cc1OC,7.8%
7,CC(C)=C1SC(N2CCN(c3ccc(Cl)cc3)CC2)=NC1=O,0.9%
8,COCCN(C(=O)Cn1nnc2ccccc21)C(C(=O)NC1CCCC1)c1ccc(OC)cc1OC (stereo not given),-10.6%
9,CN(C)S(=O)(=O)c1cccc(NC(=S)Nc2ccc3cn[nH]c3c2)c1,44.4%
10,Cc1nc2ccccc2c(C)c1C(=O)c1ccccc1,-1.1%
11,COc1cc(C(=O)N/N=C(\C)c2ccc3c(c2)OCO3)cc(OC)c1OC,2.6%
12,Cc1ccc(C(=O)NC(=S)Nn2cnnc2)cc1,12.4%
13,O=C(C1CC1)N1N=C(C2CCCCC2)CC1(O)C(F)(F)F (stereo not given),6.9%
14,CCC(=O)NC(=S)Nc1ccc(NC(=O)COc2ccccc2)cc1,10.1%
15,O=C(NCCN1CCN(C(=O)c2cccs2)CC1)C(=O)Nc1ccc(Br)cc1,-0.2%
16,COc1ccc(C(=O)COC(=O)CCN=C2NS(=O)(=O)c3ccccc32)cc1OC,-5.9%
17,O=C(Cc1ccc(Cl)cc1Cl)Nc1cccc(S(=O)(=O)Nc2ccccc2F)c1,59% (active)
18,COc1ccc(-c2nc3ccccc3c(=O)n2NC(=S)N(C)C)cc1,57.4% (active)
19,Cc1[nH]c(=S)[nH]c(=O)c1CCCO,12.6%
20,CCN(CC)c1ccc(NC(=O)COc2ccccc2C)cc1S(=O)(=O)Nc1ccccc1OC,38.9%
21,CCC(CC)NC(=O)COC(=O)CCC(=O)c1cccs1,4.9%
22,Cc1cccc(N=C2NC(=O)c3cc([N+](=O)[O-])ccc32)c1,-1.4%
23,O=[N+]([O-])C1=CC=C2C(=NC3(CCCCC3)N2O)C1=NCCO,81.4% (active)

row,Compound,inhibition
1,Cc1ccccc1NC(=S)Nc1cccc2cnccc12,60.5% (active)
2,Nc1ccc2nn(-c3ccccc3)nc2c1,35.7%
3,CCc1nc(N=Nc2c(O)[nH]c3ccccc23)c2c3c(sc2n1)CCC3,-5.7%
4,N#CCCn1cc(/C=N/NC(N)=S)c(-c2ccc(-c3ccccc3)cc2)n1,21.7%
5,CCOC(=O)N1CCC(n2c(SCC(=O)NCCC3=CCCCC3)nc3ccccc3c2=O)CC1,8.6%
6,CCN(CC)S(=O)(=O)c1ccc(C(=O)NCc2n[nH]c(=S)n2Cc2ccccc2)cc1,10.2%
7,Cc1ccc(P(=O)(CO)c2ccc(C)cc2)cc1,-12%
8,O=C(O)CNC(=O)CC1S/C(=N/N=C/c2ccccc2O)NC1=O (stereo not given),-8.1%
9,COC(=O)c1ccc(C2C(Oc3ccc(OC)cc3)C(=O)N2CCc2ccc(OC)c(OC)c2)cc1 (stereo not given),52% (active)
10,NNC(=O)c1cc(O)c(O)c(O)c1,51.2% (active)
11,Nc1ccc(N2CCCCCC2)cc1,-3.3%
12,Cc1ccc(Cn2c(C(=O)O)cc3sccc32)cc1,-7.2%
13,CC(C(=O)NCCS(=O)(=O)c1ccc(Cl)cc1)S(=O)(=O)c1ccc(Cl)cc1 (stereo not given),-15.8%
14,CCOC(=O)c1c(CN2CCC(C)CC2)oc2ccc(OC)cc12,-3.3%
15,Oc1ccccc1/C=N/N1CCCCC1,10.8%
16,CCc1ccc(O)c(N=Cc2cccc(C)c2O)c1,18.5%
17,O=[N+]([O-])C1=CC=C2C(=NC3(CCCCC3)N2O)C1=NC1CCCCC1,87.5% (active)
18,O=C(CSc1n[nH]c(=O)[nH]c1=O)Nc1ccc(C(=O)O)cc1,-8.4%
19,CCCOc1ccc(CNC(=S)NCc2ccc(OC(C)C)cc2)cc1,6.1%
20,COCc1[nH]nc2c1C(c1ccc(OC)c(OC)c1)C(C#N)=C(N)O2 (stereo not given),2%
21,CC1(C)CC2(CC(c3ccccc3)Oc3cc(O)ccc32)NC(=O)N1 (stereo not given),2.6%
22,CC(C)c1ccc(C2=C(O)c3ccccc3C(=O)C2=O)cc1,-3.9%
23,Cc1cc(F)ccc1S(=O)(=O)N1CCCOC1CNC(=O)C(=O)NCc1ccco1 (stereo not given),-3.1%

row,Compound,inhibition
1,COc1ccc(NC(=O)C2(c3ccccc3)CCCC2)cc1,18.9%
2,CCOC(=O)c1c2ccc(OCC(=O)NN)cc2n2ccccc12,81.3% (active)
3,CC(=O)Nc1ccc(C2=NN(Cc3nnc(-c4ccccc4)o3)C(=O)SC2)cc1,2.2%
4,CC[n+]1ccc(/C=C2\Sc3ccccc3N2CCCS(=O)(=O)[O-])c2ccccc21,8.2%
5,Oc1ccc(-c2csc(Nc3ncccn3)n2)cc1O,58% (active)
6,CN(C(=O)c1ccccn1)C1(C(=O)NC2CCCCC2)CCCCC1,-7.7%
7,O=[n+]1c2c(n([O-])c3cc(F)ccc31)CCCC2,5.7%
8,O=C1CSc2ccc(C(=O)Nc3cccc(S(=O)(=O)Nc4ccc(Br)cc4)c3)cc2N1,62.8% (active)
9,O=C(N/N=C/C(c1ccccc1)c1ccccc1)c1ccccc1F,-8.5%
10,Cc1ncc(CO)c(/C=N/NC(=O)c2ccc(O)cc2)c1O,3.5%
11,S=c1[nH]nc(Cc2ccc(Br)cc2)n1/N=C/c1ccc(Cl)cc1,51.1% (active)
12,O=C(NCc1ccco1)c1ccccc1-c1ccc(C(F)(F)F)cc1,4.9%
13,CCOC(=O)C1=C(C)NC2(O)c3ccccc3C(=O)C12O (stereo not given),12.1%
14,COc1ccc(C(=O)OCC[N+]2(C)CCOCC2)cc1,-0.9%
15,Cc1cccc(Nc2ncnc3c2cnn3C)c1,10.3%
16,Cc1ccc(-c2cc(-c3ccccc3)nc(Cl)n2)cc1,16.6%
17,CN(C)c1ccc(/C=N/Nc2cc(N3CCOCC3)nc(N3CCOCC3)n2)cc1,73.3% (active)
18,CC(C)(C)N=C1C([N+](=O)[O-])=CC=C2C1=NC1(CCCCC1)N2O,76.2% (active)
19,CSC1=N/C(=C\c2cccc(F)c2)C(=O)S1,-4.9%
20,CNc1nc2[nH]c(=O)c3c(c2s1)OC(N)=C(C#N)C3c1cccc(F)c1 (stereo not given),39.7%
21,O=C(NCCc1ccccc1)c1ccccc1NC(=O)C1CC=CCC1C(=O)O (stereo not given),5.2%
22,COc1ccc(/C=N/Nc2nc(N3CCCC3)nc(N3CCCC3)n2)cc1O,-10.3%
23,CCOc1ccc(NC(=O)NC(C)CC)cc1 (stereo not given),-3.9%

row,Compound,inhibition
1,CCOc1ccc(CCNC(=O)COC(=O)c2cccc(OC)c2O)cc1OCC,5.3%
2,CC1=NN(c2ccccc2)C(=O)/C1=C/C=C/C=C/N(C)C,50.1% (active)
3,COc1ccc(NC(=S)N/N=C2\CC(C)(C)Oc3ccc(O)cc32)cc1,5.4%
4,Oc1ccc2ccccc2c1/C=N/n1cnnc1,15.7%
5,CCSC1=NC2(CCCCC2)Nc2sc3c(c21)CCCC3,-35%
6,CC(=O)C1=C(c2ccccc2)NC(=O)NC1c1ccc(O)c(O)c1 (stereo not given),61.3% (active)
7,COC(=O)CCCNc1ncccc1[N+](=O)[O-],-0.5%
8,COC(=O)c1cc(=O)nc2sc(-c3cccs3)nn12,7.5%
9,COC(=O)c1sccc1NC(=O)CSc1ccccc1N,12.4%
10,Cc1[nH]nc2c1C(c1ccco1)C(C#N)=C(N)O2 (stereo not given),-18%
11,COc1cc(NC(C(=O)Nc2cccc(C(C)=O)c2)c2ccccc2)cc(OC)c1OC (stereo not given),16.5%
12,CCc1ccc(S(=O)(=O)/N=C2\C=CC(=O)c3ccccc32)cc1,6.9%
13,COc1cc(OC)c(-c2c3cc(O)c(=O)cc-3oc3cc(O)c(O)cc23)cc1OC,73.9% (active)
14,O=C(NC(=S)Nc1cc(S(=O)(=O)N2CCOCC2)ccc1N1CCOCC1)c1ccco1,3.9%
15,CC(C)CC(=O)N1CCN(Cc2ccc3c(c2)OCO3)CC1,3.6%
16,CCOCc1nnc(NC(=O)CSc2ccccc2)s1,6.1%
17,COc1cc2c(cc1OC)C1(Nc3c-2c(Cc2ccccc2)nn3-c2ccccc2)C(=O)Nc2ccccc21 (stereo not given),9.3%
18,CCOC(=O)c1sc(=S)n(-c2ccccc2)c1N,-2.1%
19,COc1ccc(C2CC2/C(C)=N/OC(=O)c2cccs2)cc1 (stereo not given),-5.4%
20,CN(Cc1ccccc1)C(=O)COC(=O)c1ccc(Cl)c(N)c1,9.3%
21,O=C(CSc1ccc2c(c1)OCCO2)Nc1cccc(S(=O)(=O)N2CCCCC2)c1,12.6%
